10 compounds from PubChem BioAssay (NCI) can be followed below.

Structures are written as SMILES. Several values for one entry are separate records, joined by “and”; a condition that tells them apart may be missing. Identical values can stand only once. Compounds without any hit were thinned out: in the full panel of roughly 83,000, 20% have a hit.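 Interpretation: 100, growth as untreated; towards 0, rising growth inhibition; 0, no net growth; 0 to -100, cell death. Compounds scoring below 10 were considered active.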 Unmarked numbers belong to inactive results. Activity calls are given as the source filed them.

Some test systems named below: SR leukemia; RPMI-8226 leukemia; OVCAR-8 ovarian; OVCAR-5 ovarian; OVCAR-4 ovarian; SK-OV-3 ovarian; IGROV1 ovarian; OVCAR-3 ovarian; HS 578T breast; NCI/ADR-RES ovarian.
Test in all cases: NCI-60 one-dose screen, 48 h (100 = growth as untreated, 0 = no growth, -100 = all killed)
Holding throughout (details): 10 µM

For `O=C1c2cccc3cc([N+](=O)[O-])cc(c23)C(=O)N1CCN1CCCC1`, the growth with SR leukemia is -34.6% (active); in the assay with RPMI-8226 leukemia, -19.1% (active); in the assay on OVCAR-8 ovarian it was 9.55% (active); in the assay with OVCAR-5 ovarian it was -1.73% (active); in the assay on OVCAR-4 ovarian, 3.14% (active); with SK-OV-3 ovarian, -0.119% (active). Besides, the growth in the assay on IGROV1 ovarian was -2.59% (active); with OVCAR-3 ovarian it was -16.8% (active); in the assay on HS 578T breast, -25.4% (active); in the assay on NCI/ADR-RES ovarian it was -2.54% (active).

Regarding `N#C/C(=C/N1C(=O)/C(=C/c2ccc([N+](=O)[O-])cc2)SC1=S)c1nc2ccccc2s1`, the growth with SR leukemia was 73.8%; in the assay with RPMI-8226 leukemia, 67.4%; with OVCAR-8 ovarian, 88.4%; in the assay with OVCAR-5 ovarian, 90.3%; in the assay with OVCAR-4 ovarian, 104%; in the assay with SK-OV-3 ovarian it was 82.4%. Further, the growth was 69.8% in the assay on IGROV1 ovarian, 82.2% in the assay with OVCAR-3 ovarian, 90.4% in the assay with HS 578T breast and 92.3% with NCI/ADR-RES ovarian.

Regarding `Cn1c2nc3ccccc3c-2nc2ccccc21`, the growth in the assay with SR leukemia is 83.5% and 91.1%; in the assay on RPMI-8226 leukemia it was 94.9% and 96.8%; in the assay on OVCAR-8 ovarian, 93% and 88.6%; in the assay on OVCAR-5 ovarian it was 103% and 86.9%; with OVCAR-4 ovarian it was 89.5% and 80.5%; in the assay with SK-OV-3 ovarian, 91.2% and 90.8%. The growth in the assay with IGROV1 ovarian is 79.8% and 61.6%; with OVCAR-3 ovarian it was 99.2% and 93.3%; in the assay with HS 578T breast, 83.4% and 87.5%; in the assay with NCI/ADR-RES ovarian, 99.3% and 93.6%.

As for `COc1ccc(C(C#N)=C2C=CC(=NO)C=C2)cc1`, the growth with SR leukemia was 49.8%; with RPMI-8226 leukemia it was 22%; in the assay with OVCAR-8 ovarian, 80.3%; in the assay on OVCAR-5 ovarian it was 137%; in the assay with OVCAR-4 ovarian, 91.7%; in the assay on SK-OV-3 ovarian, 114%. In addition, the growth in the assay on IGROV1 ovarian is 60.9%; with OVCAR-3 ovarian it was 87.3%; in the assay with HS 578T breast, 99.6%; in the assay with NCI/ADR-RES ovarian it was 94.8%.

As to `O=C(O)c1ccccc1.[Ag]`, the growth with SR leukemia is 102%; in the assay on RPMI-8226 leukemia, 96.9%; in the assay with OVCAR-8 ovarian it was 96.8%; in the assay with OVCAR-5 ovarian it was 102%; with OVCAR-4 ovarian it was 95%; with SK-OV-3 ovarian it was 109%. The growth with IGROV1 ovarian was 116%; in the assay with OVCAR-3 ovarian, 113%; in the assay on HS 578T breast, 114%; in the assay with NCI/ADR-RES ovarian it was 93.2%.

For `CCC(C)(c1ccc(O)c(C)c1)c1ccc(O)c(C)c1`, the growth in the assay on SR leukemia is 113%; in the assay with RPMI-8226 leukemia it was 84.1%; in the assay on OVCAR-8 ovarian, 103%; in the assay with OVCAR-5 ovarian, 101%; with OVCAR-4 ovarian it was 91.9%; in the assay with SK-OV-3 ovarian, 50.8%. Further, the growth in the assay with IGROV1 ovarian was 85.5%; in the assay with OVCAR-3 ovarian it was 102%; in the assay on HS 578T breast, 95%; in the assay with NCI/ADR-RES ovarian it was 103%.

As to `N#CC(=C1C=CC(=NO)C=C1)c1ccccc1`, the growth in the assay with SR leukemia is -17.5% (active); in the assay with RPMI-8226 leukemia, -13% (active); in the assay on OVCAR-8 ovarian, 2.63% (active); in the assay on OVCAR-5 ovarian, -10.1% (active); in the assay on OVCAR-4 ovarian, 14.4%; with SK-OV-3 ovarian it was 37.8%. For the same compound, the growth in the assay on IGROV1 ovarian is 24.5%; with OVCAR-3 ovarian, -26.8% (active); with HS 578T breast, -18.3% (active); in the assay on NCI/ADR-RES ovarian it was -37.2% (active).

Consider `O=C(NC(=S)Nc1ccccn1)c1ccccc1`, for which the growth was 112% with SR leukemia; 60.4% in the assay on RPMI-8226 leukemia; 103% in the assay on OVCAR-8 ovarian; 89.1% in the assay with OVCAR-5 ovarian; 62.7% in the assay with OVCAR-4 ovarian; 107% with SK-OV-3 ovarian. Also, the growth in the assay with IGROV1 ovarian is 78.7%; with OVCAR-3 ovarian it was 98%; in the assay on HS 578T breast, 88.8%; in the assay with NCI/ADR-RES ovarian, 55.3%.

For the compound `O=c1[nH]cc(/C=N\Nc2ccccc2)c(=O)[nH]1`, the growth in the assay on SR leukemia was 65.1%; with RPMI-8226 leukemia it was 76.5%; in the assay on OVCAR-8 ovarian it was 46.7%; in the assay with OVCAR-5 ovarian, 68.4%; in the assay on OVCAR-4 ovarian it was 84.4%; with SK-OV-3 ovarian, 62.2%. For the same compound, the growth in the assay on IGROV1 ovarian was 53.9%; in the assay on OVCAR-3 ovarian, 81.2%; in the assay on HS 578T breast it was 81.7%; in the assay with NCI/ADR-RES ovarian, 56.4%.

Consider `O=C1c2ccccc2CCC1(Br)Br`, for which the growth in the assay with SR leukemia is 0.0746% (active); with RPMI-8226 leukemia, 1.08% (active); in the assay with OVCAR-8 ovarian, 38.6%; in the assay on OVCAR-5 ovarian, 25.8%; in the assay with OVCAR-4 ovarian it was -27.5% (active); in the assay with SK-OV-3 ovarian it was 95%. For the same compound, the growth is 88.4% in the assay on IGROV1 ovarian, -69.6% (active) in the assay on OVCAR-3 ovarian, 69.4% in the assay on HS 578T breast and 19.3% with NCI/ADR-RES ovarian.
